Screen size: about 420,000 compounds; about 64,000 (15%) were called active. About 27% were inconclusive and are not listed. Calls come from the whole dose curve; as a rule, active = well fitted inhibition curve with a large enough effect; inconclusive = small, poorly fitted or top-dose-only effect; inactive = flat fitted curve, though single readings scatter. Not all results are given here. Entries that show only a call come without a potency.
Test: qHTS for Inhibitors of human tyrosyl-DNA phosphodiesterase 1 (TDP1): qHTS in cells in absence of CPT; note: nearly all actives have a fitted effect of over 55% in size
Settings: DT40 Tdp1-/- hTDP1 cells, no CPT, ATP luminescence, 48 h; activity change, negative = growth inhibition: at 46.2 µM (top of the series)
Procedure, shortened: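 Growth of hTDP1-complemented DT40 Tdp1-knockout cells is measured by ATP luminescence after at least 48 hr compound exposure at 37 °C, with DMSO substituting for the 20 nM CPT used in the parallel screen.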
Potency is the fitted concentration of half-maximal effect.

| SMILES | Potency |
| --- | --- |
| CCc1nc(Nc2ccc(NC(C)=O)cc2)c2oc3ccccc3c2n1 | inactive |
| CN(C)CC/C=C1\c2ccccc2CSc2ccccc21 | inactive |
| Cn1nccc1CNC(=O)c1ccnn1C | inactive |
| CCN(C(=O)CSc1nc(N)cc(=O)[nH]1)C1CCS(=O)(=O)C1 (stereo not given) | inactive |
| O=C(/C=C/c1ccc(Cl)cc1)N1CCN(c2ccccc2[N+](=O)[O-])CC1 | inactive |
| Cc1ccc(C)c(-n2ccnc2SCC(N)=O)c1 | inactive |
| COc1ccc(CCNC(=O)COc2cc(C)cc3oc(=O)c(C)c(C)c23)cc1OC | inactive |
| O=C(CSc1nc2nccnc2c(=O)n1Cc1cccs1)Nc1ccccc1F | inactive |
| O=S(=O)(c1ccc(F)cc1)N1CCN(C(=S)NC2CCCC2)CC1 | inactive |
| Cc1ccc(CN2CCC(CNC(=O)c3cnn(-c4ccccc4Cl)c3C3CCN(C(=O)OC(C)(C)C)CC3)CC2)cc1 | 4.61 µM (active) |
| O=C(CN1CCOCC1)Nc1c(-c2ccccc2)c2cc(Br)ccc2[nH]c1=O | inactive |
| CCC(C)N(C(=O)COC(=O)C1C(C(=O)OC)=C(C)NC(C)=C1C(=O)OC)C1CCS(=O)(=O)C1 (stereo not given) | inactive |
| COc1ccc(NC(=O)C2COc3ccccc3O2)cc1 (stereo not given) | inactive |
| CN1CCN(C(=O)c2cnn(-c3ccccc3)c2NC(=O)c2ccc([N+](=O)[O-])cc2)CC1 | inactive |
| CC(C)n1cnc2c(Nc3cccc(Cl)c3)nc(N(CCO)CCCO)nc21 | 14.6 µM (active) |
| CNC(=O)CSc1nnnn1-c1ccc(C)cc1C | inactive |
| COc1ccc(Br)cc1C1CC(=O)Nc2c1c(C)nn2-c1nc(C)cc(C)n1 (stereo not given) | 18.4 µM (active) |
| O=C(CSc1nnc(-c2ccncc2)n1-c1ccccc1)Nc1ccc(Cl)c(Cl)c1 | inactive |
| O=C(NCC1CCCO1)c1ccc2ccccc2n1 (stereo not given) | inactive |
| Cc1ccc(NC(=O)C(CC(=O)O)C2CCCO2)c(C)c1 (stereo not given) | inactive |
| CN1C(=O)CN2CCc3ccccc3C2c2cc(Cl)ccc21 (stereo not given) | inactive |
| CC(C)(C)c1ccc(C(=O)Nc2ccc3c(c2)CCCN3C(=O)c2cccs2)cc1 | 5.8 µM (active) |

| SMILES | Potency |
| --- | --- |
| C=CCN1CN(S(=O)(=O)c2ccc(OC)cc2)c2nc3ccccc3nc21 | inactive |
| CCOc1ccc(NC(=O)c2ccc(NC(=O)C3CCCO3)cc2)cc1 (stereo not given) | inactive |
| Cc1ccc(C)c(NC(=S)NNC(=O)c2csc(C)c2)c1 | 18.4 µM (active) |
| CCN1CCN(C(=O)C2CCCN(S(=O)(=O)c3ccc(OC)c(OC)c3)C2)CC1 (stereo not given) | inactive |
| CCn1c(SCC(=O)NC2=NCCS2)nnc1C(C)NC(=O)c1ccccc1F (stereo not given) | inactive |
| NS(=O)(=O)c1ccc2nc(NC(=O)CS(=O)(=O)c3ccc(F)cc3)sc2c1 | inactive |
| CC1(Oc2ccccc2-c2ccno2)CCN(Cc2ccc(-c3ccccc3)o2)C1 (stereo not given) | 23.1 µM (active) |
| Cc1cccc(C)c1NC(=O)CSc1nc2c([nH]1)c(=O)n(C)c(=O)n2C | inactive |
| CC1(C)OC[C@@H](COC(=O)CCc2ccc(OC[C@@H](O)CNCCNC(=O)N3CCOCC3)cc2)O1 | inactive |
| C/C(=N\N(C)C)c1ccc(OCCOc2ccc([N+](=O)[O-])cc2)cc1 | 25.9 µM (active) |
| CC(C)C[C@H](NC(=O)N1CC(=O)Nc2ccccc21)C(=O)N[C@H](Cc1ccccc1)C(=O)O | inactive |
| Cc1cc(=O)n2nc(N3CCC(C(=O)Nc4c(F)c(F)c(F)c(F)c4F)CC3)sc2n1 | inactive |
| CCOc1cccc(C(=O)Nc2cccnc2)c1 | inactive |
| CSC(=S)N/N=C/c1c[nH]c2ccccc12 | 0.92 µM (active) |
| CC1(C)NC(=O)N(CC(=O)N2CCN(S(=O)(=O)c3ccccc3F)CC2)C1=O | inactive |
| Cc1cc(NC(=O)Cn2nc(C(F)(F)F)c3c2CCCC3)no1 | inactive |
| O=[N+]([O-])c1ccc(NS(=O)(=O)c2ccccc2)c(Cl)c1 | 20.6 µM (active) |
| CCC(C)NC(=O)Cn1nc(C(F)(F)F)c2c1CCC2 (stereo not given) | inactive |
| O=C(Cn1cnc2ccccc2c1=O)NCC1COc2ccccc2O1 (stereo not given) | inactive |
| COc1cccc(CNC(=O)CCN2C(=S)NC(C)(C)CC2C)c1 (stereo not given) | inactive |
| C(=Nc1ccc(/C=C/c2ccnc3ccccc23)cc1)Nc1ccc(/C=C/c2ccnc3ccccc23)cc1 | 8.91 µM (active) |
| O=C1CC(c2ccccc2)C(=O)N1c1cccc(O)c1 (stereo not given) | inactive |

| SMILES | Potency |
| --- | --- |
| O=C1N(c2ccc(Cl)cc2)C(c2ccc(Cl)cc2)N2CCCN12 (stereo not given) | inactive |
| O=C1CC[C@@H](C(=O)N2CSC[C@@H]2C(=O)Nc2ccc(C(F)(F)F)cc2)N1 | inactive |
| NC(=O)C[C@@H]1NC(=O)CNC(=O)c2cc([N+](=O)[O-])cc(I)c2NCCC(C(N)=O)NC1=O (stereo not given in full) | inactive |
| Cc1ccc(S(=O)(=O)N/N=C\c2cc3c(cc2[N+](=O)[O-])OCO3)cc1 | 18.4 µM (active) |
| COC(=O)Cc1cnc(NC(=O)CSc2nc(C(C)C)cc(=O)[nH]2)s1 | inactive |
| CCOC(=O)CNC(=O)/C(=C\c1ccc(F)cc1)NC(=O)c1ccccc1 | inactive |
| O=Cc1c(Nc2ccccc2Cl)nc2ccccn2c1=O | inactive |
| CS(=O)(=O)N1CCC[C@@]2(CCN(c3ccncc3)C2)C1 | inactive |
| O=C(Nc1nnc(-c2ccccc2)o1)c1cccc(S(=O)(=O)N2CCOCC2)c1 | 16.4 µM (active) |
| O=C(CCn1nnnc1CN1CCOCC1)N1CCC(c2ccccc2Cl)C1 (stereo not given) | inactive |
| COc1ccc(NC(=O)Cn2c(=O)n(Cc3ccc(C(=O)NCc4ccccc4Cl)cc3)c(=O)c3ccccc32)cc1 | inactive |
| COc1cc(C2C3C(=O)N(c4ccccc4)C(=O)C3ON2c2ccccc2)ccc1O (stereo not given) | inactive |
| Cc1ccc(SCCC(=O)OCC(=O)Nc2ncc(Cl)cc2Cl)cc1 | inactive |
| O=C1/C(=C/c2cccs2)CCc2ccccc21 | inactive |
| NC(=O)C1(Nc2ccc(-c3ccccc3)cc2)CCCC1 | inactive |
| COc1ccc(OC)c(NC(=O)CN2CCCN(Cc3cc(C)ccc3C)S2(=O)=O)c1 | 18.4 µM (active) |
| O=C(c1ccccc1)c1ccc(OCC(O)CN2CCCC2)cc1 (stereo not given) | inactive |
| O=C(COc1ccc2c(C(F)(F)F)cc(=O)oc2c1)Nc1ccc2c(c1)OCCO2 | inactive |
| CC1=CC(=O)C=CC1(C)C(Cl)(Cl)Cl (stereo not given) | inactive |
| CCS(=O)(=O)N(C)[C@@H]1c2cc(C#N)ccc2OC(C)(C)[C@H]1O | inactive |
| Cc1ccc(-c2ccc(=O)n(CC(=O)NCCCN3CCCCC3)n2)cc1 | inactive |

Source: PubChem BioAssay AID686978 (National Center for Advancing Translational Sciences (NCATS), 2013)
